This note sets out measurements from PubChem BioAssay (NCATS).

The nature of experiment [1]: P-glycoprotein substrates identified in KB-3-1 adenocarcinoma cell line, qHTS therapeutic library screen (AID 1346986). Note: nearly all actives have a fitted effect of over 60% in size.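 Note: potency is for cytotoxicity meaning loss of cell viability.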 As to conditions: KB-3-1 parental cells viability, CellTiter-Glo, 72 h; series mostly up to 44.5 µM. Summed up:
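Using luminescence to quantify ATP, parental and P-gp-overexpressing KB cells were compared after 72 h compound titration. KB-8-5-11 was also run with the P-gp inhibitor tariquidar.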
(In qHTS, concentration-response curves come from the screen itself.)

A short description of experiment [2]: P-glycoprotein substrates identified in KB-8-5-11 adenocarcinoma cell line, qHTS therapeutic library screen (AID 1346987). Note: nearly all actives have a fitted effect of over 65% in size. The conditions noted are these: KB-8-5-11 (P-gp overexpressing) viability, CellTiter-Glo, 72 h; series mostly up to 44.5 µM. Summed up:
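Human cervical adenocarcinoma KB-8-5-11 cells, selected in colchicine to over-express P-gp and assayed without it, were exposed for 72 h to titrated compounds. An ATP-based luminescent viability signal gave AC50.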

Records with an inconclusive call do not appear. Activity calls are given as the source filed them. Calls come from the whole dose curve; as a rule, active = well fitted curve in the direction sought with a large enough effect; inconclusive = small, poorly fitted or top-dose-only effect, or another doubt; inactive = no such curve, though single readings can be large; an effect the other way counts as inactive or inconclusive.
Potency is the fitted concentration of half-maximal effect.

As to `CC(C)c1ccc(CC(=O)N2CCC[C@@H](c3cccc(OC(C)(C)C(=O)O)c3)C2)cc1`, the Potency result in experiment [1] and in experiment [2] was “inactive” throughout.
Turning to `C[C@@H]1O[C@@H](O[C@H]2[C@H](OC(=O)C34CCC(C)(C)CC3C3=CCC5C6(C)CC(O)C(O[C@@H]7O[C@H](CO)[C@@H](O)[C@H](O)[C@H]7O)C(C)(C(=O)O)C6CCC5(C)C3(CO)CC4)O[C@H](C)[C@H](O)[C@@H]2O)[C@H](O)[C@H](O)[C@H]1O[C@@H]1OC[C@@H](O)[C@H](O)[C@H]1O` (stereo partly specified), the outcome in experiment [1] and in experiment [2] was “inactive [at 9.29 µM]” in each case.
For the compound `C=CC(C)(C)O[C@@H]1O[C@H](CO[C@@H]2OC[C@](O)(CO)[C@H]2O)[C@@H](O)[C@H](O)[C@H]1O`, the Potency entry in experiment [1] and in experiment [2] was “inactive” each time.
For `Cc1ncc([N+](=O)[O-])n1CC(O)CN1CCOCC1` (stereo unspecified), the Potency result in experiment [1] and in experiment [2] was “inactive” in each case.
`CCCC(N[C@@H](C)C(=O)N1[C@H](C(=O)O)C[C@@H]2CCCC[C@@H]21)C(=O)OCC` (stereo partly specified): the Potency entry in experiment [1] and in experiment [2] was “inactive” throughout.
As to `CC(=O)OC[C@]1(O)[C@H]2[C@H](OC(=O)CC(C)C)OC=C(CO[C@@H]3O[C@H](CO)[C@@H](O)[C@H](O)[C@H]3O)[C@H]2C[C@@H]1O`, the Potency entry in experiment [1] and in experiment [2] was “inactive” throughout.
In the case of `C/C=C/C1=CC2=C(CO1)C(=O)[C@](C)(O)[C@H](OC(=O)c1c(O)cc(OC)c(O)c1C)C2`, the Potency entry in experiment [1] and in experiment [2] was “inactive” in each case.
Consider `CC(C)=CCc1ccc(Oc2c(O)cc(C)cc2CO)c(C(=O)O)c1O`, for which the Potency result in experiment [1] and in experiment [2] was “inactive” in each case.
Turning to `Cc1nc2c(-c3cnc(N)nc3)nc(N3CCOCC3)nc2n1C(C)C`, the Potency in experiment [1] and in experiment [2] was 259 nM (active) in each case.
Turning to `C=CC(C)(C)C12CC3C(=O)NC(Cc4cnc[nH]4)C(=O)N3C1Nc1ccccc12` (stereo unspecified), the Potency entry in experiment [1] and in experiment [2] was “inactive” throughout.
As for `C[C@@H]1O[C@@H](O[C@H]2[C@H](OC(C#N)c3ccc(O)cc3)O[C@H](CO)[C@@H](O)[C@@H]2O)[C@H](O)[C@H](O)[C@H]1O` (stereo partly specified), the Potency entry in experiment [1] and in experiment [2] was “inactive” in each case.
Turning to `COC(=O)CC[C@@H](C)[C@H]1CC[C@H]2[C@@H]3CC(=O)[C@H]4C[C@H](OC(C)=O)CC[C@]4(C)[C@H]3CC[C@]12C`, the Potency result in experiment [1] and in experiment [2] was “inactive” in each case.
Consider `O=C1Nc2ccc(O)cc2O[C@H]1O[C@@H]1O[C@H](CO)[C@@H](O)[C@H](O)[C@H]1O`, for which the Potency result in experiment [1] and in experiment [2] was “inactive” each time.
Take `CCCCS(=O)(=O)Nc1ncnc(OCCOc2ncc(Br)cn2)c1-c1ccc(Br)cc1`: the Potency entry in experiment [1] and in experiment [2] was “inactive” each time.
Take `CCCCN(CCCC)C(=O)CN1C[C@H](c2ccc3c(c2)OCO3)[C@@H](C(=O)O)[C@@H]1c1ccc(OC)cc1`: the Potency result in experiment [1] and in experiment [2] was “inactive” throughout.
Take `CC(=O)OC(CSC1CCC(=O)OC(C)CCC(=O)C1)C(=O)O` (stereo unspecified): the Potency result in experiment [1] and in experiment [2] was “inactive” in each case.
On to `O=C(c1ccc(C#Cc2cccc(F)c2)cn1)N1CC2CC2C1` (stereo unspecified), for which the Potency entry in experiment [1] and in experiment [2] was “inactive” in each case.
As for `CC(C)=CCCC1(C)Oc2cc3c(c4c2C2C(O4)C(C)(O)CCC21)CN(C(CCC(=O)O)C(=O)O)C3=O` (stereo unspecified), the Potency entry in experiment [1] and in experiment [2] was “inactive” each time.
